Among the data in PubChem BioAssay AID1851 (National Center for Advancing Translational Sciences (NCATS), 2009) are activity, negative = inhibition and AC50 values, retold here.

The structures appear in SMILES notation. Screen size: about 16,000 compounds; about 5,100 (32%) were called active. Another 25% or so got no clear call; they are omitted. The list shows a part of the results. A number with no mark means an inactive call. Calls follow the shape of the dose curve; as a rule, active = well fitted curve in the direction sought with a large enough effect; inconclusive = small, poorly fitted or top-dose-only effect, or effect the other way; inactive = no such curve, though single readings can be large or run the other way.
% is scaled to controls: 0 for no effect and ±100 for the full control effect.

The experiment deals with Cytochrome P450 3A4 (Homo sapiens) (UniProt P08684). Briefly: Cytochrome panel assay with activity outcomes. Conditions: recombinant CYP, pro-luciferin dealkylation, luminescence, p450-cyp3a4; series mostly up to 57.1 µM.
Chain of Cytochrome P450 3A4 (Homo sapiens) (P08684 whole entry, looked up): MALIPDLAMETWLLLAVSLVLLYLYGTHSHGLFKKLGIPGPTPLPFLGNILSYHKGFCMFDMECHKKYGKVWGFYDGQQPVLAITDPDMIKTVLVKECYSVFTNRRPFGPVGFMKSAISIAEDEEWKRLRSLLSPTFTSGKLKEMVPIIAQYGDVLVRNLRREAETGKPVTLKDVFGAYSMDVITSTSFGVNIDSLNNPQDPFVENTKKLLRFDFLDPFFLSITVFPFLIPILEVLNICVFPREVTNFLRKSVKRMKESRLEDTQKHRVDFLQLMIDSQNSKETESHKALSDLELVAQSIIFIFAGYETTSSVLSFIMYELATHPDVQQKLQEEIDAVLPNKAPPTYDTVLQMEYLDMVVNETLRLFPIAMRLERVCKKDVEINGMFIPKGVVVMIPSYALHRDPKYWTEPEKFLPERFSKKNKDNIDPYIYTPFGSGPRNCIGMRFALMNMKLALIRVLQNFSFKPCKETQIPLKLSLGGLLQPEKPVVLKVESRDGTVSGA
In the case of `Cn1cccc1CC(=O)N/N=C\c1cccs1`, the activity, negative = inhibition is 3.8% [at 2.29 µM].
`CC(C)(C)NC(=O)CN(Cc1cccs1)C(=O)CCC(=O)Nc1nccs1`: the AC50 was 4.47 µM (active).
On the same count and under the same terms, under `C[C@@]1(C(NC(=O)Cc2ccc(C(F)(F)F)cc2)c2ccc(-c3ccccc3)cc2)C[C@H]1C1CCCCC1` (stereo partly drawn) stands “inactive”; under `CC1CCC(NC(=O)CC(C)(C)Cc2nc3ccccc3c(=O)[nH]2)CC1` (stereo not drawn), “inactive”; under `O=C(c1ccc(N2CCCCC2)c([N+](=O)[O-])c1)N(Cc1ccccc1)c1ccccn1`, 3.55 µM (active).
Turning to `Cc1ccc(Cn2nc(C)c(NC(=O)c3cc(-c4ccco4)on3)c2C)cc1`, the AC50 is 2.24 µM (active).
On to `CC(C)c1ccc(C2C(C#N)=C(N)N3C(=C2C#N)Sc2ccccc23)cc1` (stereo not drawn), for which the AC50 result is “inactive”.
The same measure, in the same setting: for `Clc1ccc(CSc2nnc(-c3sccc3-n3cccc3)o2)cc1` the value was 6.31 µM (active).
`C[N+](C)(C)c1ccc([C@H](N)C(=O)O)cc1`: the activity, negative = inhibition is 1.95% [at 11.4 µM].
With `Cc1cc(Cl)ccc1Oc1ncc(-c2ccc(Cl)cc2)cn1`, the AC50 was 7.08 µM (active).
`Cc1ccc2[nH]c(=O)c(NC(N)=S)nc2c1`: the AC50 result was “inactive”.
Still for that read-out and setting: under `CCN1C(=O)C(CC(=O)Nc2ccc(Br)cc2)N(CCCc2ccccc2)C1=S` (stereo not drawn) stands 2.51 µM (active).
The same measure, in the same setting: under `Cc1ccc2c(c1)N(CCC(=O)NCc1cccnc1)C(=O)CO2` stands 3.55 µM (active).
On the same count and under the same terms, for `Cc1ccc(S(=O)(=O)O/N=C2/CCCc3occc32)cc1` the value was “inactive”.
Regarding `O=C(Nc1ncc(Cc2ccccc2)s1)C1COc2ccccc2O1` (stereo not drawn), the AC50 result is “inactive”.
Turning to `Cc1ccccc1-c1cncnc1NCc1cccnc1`, the AC50 was 0.631 µM (active).
Still for that read-out and setting: under `Cc1noc(NS(=O)(=O)c2ccc(N)cc2)c1C` stands “inactive”.
Regarding `COC(=O)c1c(-c2ccccc2)csc1NC(=O)CSc1ncnc2sc(C)c(C)c12`, the AC50 is 8.91 µM (active).
On the same count and under the same terms, under `O=C(Nc1ncc(Cc2cc(Cl)ccc2Cl)s1)c1ccc([N+](=O)[O-])cc1` stands 6.31 µM (active); under `CCC(CC)C(=O)Nc1cccc(C(=O)Nc2ccc(OC)cc2[N+](=O)[O-])c1`, “inactive”.
On the same count and under the same terms, under `CCC(C)[C@H](NC(=O)Nc1ccc(Oc2ccccc2)cc1)C(=O)O` (stereo partly drawn) stands “inactive”.
On to `CC(C)=CCC/C(C)=C/CO/N=C1/[C@H]2O[C@@H]2[C@@H](O)[C@H]2[C@H]1CCn1c(=O)n(-c3ccccc3)c(=O)n12`, for which the activity, negative = inhibition is -17.8% [at 11.4 µM].
Take `O=S(=O)(N/N=C\c1ccc2c(c1)OCO2)c1ccc(Cl)cc1`: the AC50 is 3.98 µM (active).
Still for that read-out and setting: under `COc1ccc(NC(=O)CC#N)cc1OC` stands “inactive”.
Still for that read-out and setting: under `N[C@H](C(=O)O)[C@@H]1C[C@@H]1C(=O)O` stands “inactive”; under `Clc1ccc(-c2nc3ncccn3c2Nc2ccc3c(c2)OCCO3)cc1`, 4.47 µM (active).
Still for that read-out and setting: under `C[C@@H](C(=O)Nc1ccc2ccccc2c1)[C@H]1C[C@]1(C)[C@H](NS(=O)(=O)c1ccc2ccccc2c1)c1ccccc1` stands 7.94 µM (active); under `O=C(Nc1cc(C(F)(F)F)ccc1N1CCCCC1)c1ccc(Br)o1`, “inactive”; under `Cn1c([N+](=O)[O-])cnc1COC(N)=O`, “inactive”.
For the molecule `CCC(=S)/C=C1\Sc2ccccc2N1CCCS(=O)(=O)O`, the AC50 entry is “inactive”.
Turning to `Cc1nnc(C)n1/N=C/c1cccs1`, the AC50 entry is “inactive”.
Turning to `COC(=O)COc1ccsc1C(=O)OC`, the AC50 entry was “inactive”.
On to `N=C(N)SCCN`, for which the AC50 result was “inactive”.
Still for that read-out and setting: under `O=S(Cc1ccc(Br)cc1)Cc1nnc(SCc2ccc(Cl)cc2)n1-c1ccccc1` (stereo not drawn) stands 7.08 µM (active); under `O=C(O)CCC(=O)N1CCc2cc(S(=O)(=O)N3CCCCC3)ccc21`, “inactive”.
As to `CC(=O)c1sc(NC(=O)C(C)C)nc1C`, the AC50 entry is “inactive”.
`Cc1cc(Oc2ccc(-c3ccccc3)cc2)nc(N2CCOCC2)n1`: the AC50 entry was “inactive”.
Regarding `CSc1c(-c2ccccc2)nc2ccccc2c1C(=O)O`, the AC50 result was “inactive”.
Same read-out and setting: under `Cn1c(=O)c2c(ncn2C[C@@H](O)CO)n(C)c1=O` stands “inactive”; under `O=C(NCc1ccc2c(c1)OCO2)C1CC(c2cccc(Br)c2)=NO1` (stereo not drawn), 0.708 µM (active).
Still for that read-out and setting: for `CCCCSc1nnc(-c2cc3c(C(F)(F)F)nn(C)c3s2)n1C` the value was “inactive”.
Still for that read-out and setting: under `CNc1nc(C)cc(C)c1S(=O)(=O)c1ccc(C)cc1` stands 4.47 µM (active); under `C=CCn1c(COc2ccccc2)nnc1SCC(=O)N/N=C/c1ccc(C)cc1`, 3.16 µM (active); under `COC(=O)[C@@H]1C[C@H]1[C@@H](NC(=O)c1cc(C)nn1C)c1ccccc1`, 10 µM (active).
On to `Cc1ccc(Nc2ccc(-n3ccnc3)nn2)cc1C`, for which the AC50 is 0.0794 µM (active).
Turning to `O=C(Nc1ccccc1N1CCOCC1)c1ccc([N+](=O)[O-])cc1`, the AC50 result is “inactive”.
Take `O=C(/C=C/c1ccc(Br)cc1)NC1CCCCCC1`: the activity, negative = inhibition is -12.6% [at 11.4 µM].
Take `Cc1ccc(C(=O)Nc2cc3c(oc2=O)CCCC3=O)cc1`: the AC50 result is “inactive”.
In the case of `CCOc1ccc(CCNC(=O)C2CCN(S(=O)(=O)CC)CC2)cc1OCC`, the AC50 is 7.08 µM (active).
Same read-out and setting: under `N#Cc1cccc(-c2nc(NCc3cccs3)c3ccccc3n2)c1` stands 3.98 µM (active); under `Cc1noc(C)c1-c1cncnc1NC1CC1`, 7.94 µM (active); under `CC1=C(C(=O)OCc2ccccc2)C(c2ccccc2)NC(=O)N1CCCCCC(=O)O` (stereo not drawn), “inactive”.
Same read-out and setting: under `CNc1cc(-c2ccccc2C)ncn1` stands “inactive”.
Still for that read-out and setting: for `Cc1cccc(NC(=O)CSc2nc(COc3ccccc3)nc3ccccc23)c1C` the value was 3.98 µM (active); for `CC(=O)Nc1nnc(S(N)(=O)=O)s1`, “inactive”; for `CCS(=O)(=O)N1CCC(C(=O)NCc2ccco2)CC1`, “inactive”.
On to `Cc1ccc(SCN2CCCCC2)cc1` (tested in a mixture with another compound), for which the activity, negative = inhibition was -20% [at 11.4 µM].
Take `Cc1ccccc1-c1nc(N2CCOCC2)c2ccccc2n1`: the AC50 is 15.8 µM (active).
Consider `COc1ccc(NC(=O)N2CCCC2C(=O)Nc2ccccc2)cc1` (stereo not drawn), for which the AC50 entry is “inactive”.
On the same count and under the same terms, for `Cc1ccc(S(=O)(=O)N[C@@H](CCc2ccccc2)CC(=O)C(C)(C)C)cc1` the value was 1.58 µM (active); for `Cc1ccc(/C=C2\Sc3ccccc3C2=O)s1`, 20 µM (active).
For the molecule `CCOC(=O)c1ccccc1N/C=C1\CCCCC1=O`, the activity, negative = inhibition was -9.45% [at 11.4 µM].
For the molecule `Cc1ccc(-c2nn(-c3ccccc3)cc2/C=N/NS(=O)(=O)c2ccccc2)cc1`, the activity, negative = inhibition was -20.9% [at 2.29 µM].
Regarding `CCN(CC)C(=O)CSc1nnc(-c2ccco2)n1N`, the AC50 result was “inactive”.
For `Cc1ccc(S(=O)(=O)N(CCCN2CCCC2=O)Cc2cc3c(C)ccc(C)c3[nH]c2=O)cc1`, the AC50 was 1.12 µM (active).
The same measure, in the same setting: for `Cc1cc(OC(=O)c2ccccc2Cl)cc(=O)n1C` the value was “inactive”.
Take `CCOC(=O)N1CCN(C(=O)c2cc(-c3ccc(F)cc3)[nH]c2C)CC1`: the AC50 was 11.2 µM (active).
As for `N[C@H](C(=O)O)[C@@H](O)c1cnc[nH]1`, the activity, negative = inhibition was -12.3% [at 11.4 µM].
Consider `CO/N=C(/C)CCC(=O)OC[C@@H]1O[C@H](C#Cc2ccccc2)C=C[C@@H]1Oc1ccc(C)cc1`, for which the AC50 was 3.98 µM (active).
For `CC(=O)OC[C@@H]1O[C@H](C/C=N\OC[C@@H](O)COCc2ccco2)C=C[C@@H]1OC(C)=O`, the activity, negative = inhibition is -26.2% [at 11.4 µM].
In the case of `O=S(=O)(N/N=C/c1ccc2c(c1)OCCO2)c1ccc(Cl)cc1`, the AC50 was 14.1 µM (active).
`O=C(O)c1[nH]c2c([N+](=O)[O-])cc([N+](=O)[O-])cc2c1C(=O)O`: the activity, negative = inhibition was 3.73% [at 11.4 µM].
On the same count and under the same terms, for `Oc1ccc(Cn2c(-c3ccc(O)cc3)nc3ccccc32)cc1` the value was -21.1% [at 11.4 µM].
With `COC(=O)N1CCC2(CCN(Cc3cc(C(F)(F)F)cc(C(F)(F)F)c3)CC2)CC1`, the AC50 result was “inactive”.
With `Cc1ccc(NC(=O)/C(=C\c2ccc([N+](=O)[O-])cc2)NC(=O)c2ccccc2)cc1`, the AC50 was 1.12 µM (active).
Still for that read-out and setting: under `COC(=O)c1cc(NS(=O)(=O)c2ccc(N3CCCCCC3)c([N+](=O)[O-])c2)cc(C(=O)OC)c1` stands 6.31 µM (active).
As for `COc1cc(C2SCCCCCCCCCCSC(c3ccc(O)c(OC)c3)SCCCCCCCCCCS2)ccc1O` (stereo not drawn), the activity, negative = inhibition was 12.5% [at 11.4 µM].
Regarding `O=[N+]([O-])c1ccc(C2=Nn3c(nnc3-c3ccc(Cl)cc3)SC2)o1`, the activity, negative = inhibition was -12.1% [at 11.4 µM].
For the molecule `CC(=O)N1CCC2(CC1)CCN(c1ccccn1)CC2`, the AC50 entry was “inactive”.
Consider `Cc1cccc(CSCCNC(=O)c2ccc(N(C)S(=O)(=O)c3ccccc3)cc2)c1`, for which the AC50 was 3.98 µM (active).
`O=C(O)[C@@H]1Cc2c([nH]c3ccccc23)[C@@H](CCCCO)N1`: the activity, negative = inhibition was 1.47% [at 11.4 µM].
Consider `COC(=O)C/C=C\[C@@H](C)[C@@H](/C=N\O[C@@H](C)c1cn([C@H]2COC[C@H]2O)nn1)NS(=O)(=O)c1ccc(C)cc1`, for which the AC50 is 3.98 µM (active).
For `Oc1cc(O)c2c(c1)O[C@H](c1ccc(O)c(O)c1)[C@@H](O)[C@@H]2c1c(O)cc(O)c2c1O[C@@H](c1ccc(O)c(O)c1)[C@H](O)C2`, the activity, negative = inhibition was -13.1% [at 11.4 µM].
Take `COc1nc(C)nc(Cl)c1NC1=NCCN1`: the AC50 result is “inactive”.
With `COc1ncc2nc(-c3cn(C)c4ccccc34)c(=O)n(Cc3ccc(F)cc3)c2n1`, the AC50 was 6.31 µM (active).
With `CN(C)CCOC(=O)[C@@H](c1ccccc1)C1(O)CCCC1`, the activity, negative = inhibition is -9.54% [at 25.6 µM].
Same read-out and setting: for `CCC(=O)Nc1cc2c(cc1C(=O)c1ccccc1)OCCO2` the value was -4.4% [at 2.29 µM].
Regarding `CCN1CCN(C(=O)N[C@H](C(=O)N[C@@H]2C(=O)N3[C@@H]2SC(C)(C)[C@@H]3C(=O)O)c2ccccc2)C(=O)C1=O`, the activity, negative = inhibition was -6.91% [at 25.6 µM].
For `Cc1ncc(CO)c(CO)c1O`, the AC50 entry was “inactive”.
On the same count and under the same terms, for `COC(=O)[C@@]1(Cc2ccc(F)cc2)[C@H]2c3cc(C(=O)N4CCCC4)n(Cc4ccc(C)c(F)c4F)c3C[C@H]2CN1C(=O)c1ccccc1` the value was 2.51 µM (active); for `COc1ccc(CNC(=O)c2csc(Cc3ccc(OC)cc3)n2)cc1`, 3.16 µM (active); for `O=C(c1ccncc1)N1CCC[C@@]2(CCN(c3ccccn3)C2)C1`, 7.94 µM (active).
The same measure, in the same setting: under `Cc1ccc(-n2ccc(=O)c(-c3ccnc(SCc4cccc(Cl)c4)n3)n2)cc1` stands 8.91 µM (active).

As usually defined, the AC50 is the midpoint of the concentration-response curve, whichever way the signal moves.
